Screening results: PubChem, National Center for Advancing Translational Sciences (NCATS)
SMN2 splice up: SMN2 splice variant enhancement | hit rate 2.8% among 210,000 | Potency, µM (doses to about 46.1 µM), for the others: at the highest dose activity change, positive = activation, actives largely listed as activators | HEK293 SMN2-luciferase splicing reporter, luminescence, 30-36 h; also: % of control where 0% means no effect; nearly all actives have a fitted effect of over 55% in size
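qHTS luciferase splicing reporter: luminescence rises when SMN2 exon 7 is included in transfected HEK293 cells. Compound exposure lasted 30-36 h at 37C, with 4.5 mM final sodium butyrate as control, followed by a ONE-Glo read.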
NPC1 prom act: activates the NPC1 promoter | Huh7 NPC1 promoter luciferase reporter, 24 h | hit rate 2.4% among 320,000 | Potency, µM (titrated, usually from 9.22 µM), for the others: at the highest dose activation, actives largely listed as activators; also: % of control where 0% means no effect; nearly all actives have a fitted effect of over 60% in size
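Huh7 reporter cells (NPC1 promoter driving luciferase) are dosed with compound for 24 h at 37 °C, 5% CO2; luciferase detection reagent is then added and luminescence measured after 10 min at ambient temperature.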
Rab9 promoter act: activators of Rab9 promoter; Huh7 Rab9 promoter-luciferase reporter, luminescence, 24 h; Potency, µM (titrated, usually from 9.22 µM), for inactives: at the top dose activation, negative = inhibition, actives largely listed as activators; hit rate 2.8% among 320,000; also: % of control where 0% means no effect; nearly all actives have a fitted effect of over 60% in size
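Promoter activation is measured as luciferase luminescence in Huh7 cells stably transfected with a Rab9 promoter–luciferase construct, following 24 h compound exposure at 37 °C and 10 min reagent incubation at ambient temperature.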
FLuc modulator: counter-screen for miR-21 project: firefly luciferase inhibitors or activators; P08659; purified FLuc, Km substrates, luminescence inhibition; Potency, µM (doses to about 57.5 µM), for inactives: at the top dose activity change, negative = inhibition, actives largely listed as inhibitors; hit rate 6.9% among 360,000; AID 588342;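 also: plate controls were vehicle for no effect and reference inhibitor for full effect; nearly all actives have a fitted effect of over 55% in size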
Target sequence (P08659 whole entry, looked up): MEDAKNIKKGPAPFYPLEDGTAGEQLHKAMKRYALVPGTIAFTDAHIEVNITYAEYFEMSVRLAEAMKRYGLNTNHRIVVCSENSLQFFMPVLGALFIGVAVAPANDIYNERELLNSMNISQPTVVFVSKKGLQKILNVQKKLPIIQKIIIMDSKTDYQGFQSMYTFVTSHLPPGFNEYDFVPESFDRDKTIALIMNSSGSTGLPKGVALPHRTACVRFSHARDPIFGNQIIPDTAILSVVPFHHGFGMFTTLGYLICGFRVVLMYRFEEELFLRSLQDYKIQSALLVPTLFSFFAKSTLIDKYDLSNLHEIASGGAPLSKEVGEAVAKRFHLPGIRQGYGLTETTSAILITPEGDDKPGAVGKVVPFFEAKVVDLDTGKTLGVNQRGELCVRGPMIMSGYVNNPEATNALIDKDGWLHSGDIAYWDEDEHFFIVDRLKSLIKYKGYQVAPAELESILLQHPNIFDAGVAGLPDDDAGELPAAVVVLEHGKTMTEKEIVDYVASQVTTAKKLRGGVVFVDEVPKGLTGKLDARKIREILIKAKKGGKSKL
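Purified P. pyralis luciferase, 10 nM final, with Km-level 10 uM D-luciferin and 10 uM ATP in 50 mM Tris acetate pH 7.5, 10 mM Mg acetate, 0.01% Tween-20, 0.05% BSA; 6-point qHTS titration about 60 µM downward; luminescence read.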
ELG1 genotoxic: induces genotoxicity in HEK293T cells with luciferase-tagged ELG1. Potency, µM (top dose mostly 46 µM), without a hit: at the top dose activity change, positive = activation, most hits filed as activators. hit rate 1.3% among 330,000. HEK293T ELG1-luciferase reporter, luminescence, 16 h. AID 504466; also: % of control where 0% means no effect; nearly all actives have a fitted effect of over 60% in size
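ELG1-luciferase HEK293T cells, 2,000/well; compound pinned in; 16 hr, 37 °C, 5% CO2; ONE-Glo, 30 min RT; luminescence on CCD imager.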
Luc counter: Kinase-Glo luciferase inhibition (counter-screen) | Q27757 | Kinase-Glo luciferase, ATP luminescence, 8 min | Potency, µM (top dose mostly 38.3 µM), without a hit: at the top dose activity change, negative = inhibition, most hits filed as inhibitors | hit rate 0.28% among 200,000 | AID 1379; also: % is scaled to controls: 0 for no effect and ±100 for the full control effect; nearly all actives have a fitted effect of over 60% in size
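Compound is pinned into ATP-containing buffer (10 uM ATP, imidazole pH 7.2, 7 mM MgCl2). Kinase-Glo luciferase reagent is then added. Light output is recorded following an 8-min room-temperature incubation.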
Active calls of the source: *; [ ] = remark or other dose. Only some compounds are listed: those with a hit (about 7.3% of all), similar ones and a draw of the others. Calls follow the shape of the dose curve; as a rule, active = well fitted curve in the direction sought with a large enough effect; inconclusive = small, poorly fitted or top-dose-only effect, or another doubt; inactive = no such curve, though single readings can be large; an effect the other way counts as inactive or inconclusive. Potency is read from the fitted curve at half-maximal effect.

`CCc1cccc(C)c1NC(=O)c1cc(S(=O)(=O)N2CCCCCC2)cn1C` gave FLuc modulator 6%.
Screening CC[C@@H](C)[C@H](NS(=O)(=O)c1cccc2ccccc12)C(=O)N[C@H](C=O)Cc1c[nH]c2ccccc12 returned SMN2 splice up 13%.
Screening Cc1cccc(C)c1NC(=O)c1cn(-c2ccccc2)nc1-c1ccccc1 returned SMN2 splice up -12%, NPC1 prom act -9%, Rab9 promoter act -3%, FLuc modulator inconclusive, ELG1 genotoxic 0% and Luc counter -3%.
COc1ccc(NC(=O)COc2ccc3c(c2)OCO3)cc1 was read as NPC1 prom act 15%, Rab9 promoter act 11%, FLuc modulator inconclusive and ELG1 genotoxic -3%.
Screening COc1ccc(O)c(-c2nc(N)nc(N)n2)c1 returned NPC1 prom act 4µM*, Rab9 promoter act -1%, FLuc modulator inconclusive and ELG1 genotoxic 15%.
Screening Cc1ccc(NC(=O)c2cccc(Cl)c2)nc1 returned SMN2 splice up 5%, NPC1 prom act 25%, Rab9 promoter act 7%, FLuc modulator inconclusive, ELG1 genotoxic 26% and Luc counter 11µM*.
For COc1ccc(NC(=O)Nc2cccs2)cc1OC the results were SMN2 splice up -7%, NPC1 prom act 18%, Rab9 promoter act 20%, FLuc modulator 21µM*, ELG1 genotoxic inconclusive and Luc counter -5%.
For COc1cccc(C(=O)N=c2sc3c(C)ccc(OC)c3n2C)c1 the results were SMN2 splice up 2.8µM*, NPC1 prom act 0.71µM*, Rab9 promoter act 0.71µM*, FLuc modulator 0.67µM*, ELG1 genotoxic 0.65µM* and Luc counter inconclusive.
Cc1cc(Br)ccc1NC(=O)c1cc2c(=O)n(C)c3cc(Cl)ccc3c2s1 was read as SMN2 splice up -10% and FLuc modulator -1%.
Screening O=C(Nc1ccc2nc(-c3ccco3)c(-c3ccco3)nc2c1)N1CCCCCC1 returned SMN2 splice up -2%, NPC1 prom act 15%, Rab9 promoter act 9%, FLuc modulator 21µM*, ELG1 genotoxic -22% and Luc counter -7%.
O=C(Nc1ccccc1F)C(=O)c1cn(CC(=O)N2CCCCC2)c2ccccc12 was read as SMN2 splice up inconclusive, NPC1 prom act 14%, Rab9 promoter act 30%, FLuc modulator 5.4µM*, ELG1 genotoxic -2% and Luc counter -4%.
For C/C(=N\N1C(=O)c2ccccc2C1=O)c1cccc([N+](=O)[O-])c1 the results were SMN2 splice up 13%, NPC1 prom act -1%, Rab9 promoter act 1%, FLuc modulator 17µM*, ELG1 genotoxic 0% and Luc counter -1%.
For Cc1c2cnn(CC(=O)NC3CCCC3)c(=O)c2c(C)n1Cc1ccccc1 the results were NPC1 prom act inconclusive, Rab9 promoter act inconclusive, FLuc modulator 24µM* and ELG1 genotoxic inconclusive.
COc1ccc2c(c1OC)C(=O)OC2Nc1nc(-c2ccc(-c3ccccc3)cc2)cs1 (configuration not stated) was read as SMN2 splice up 2.2µM*, NPC1 prom act 0.71µM*, Rab9 promoter act 0.71µM*, FLuc modulator 1.3µM*, ELG1 genotoxic 3.3µM* and Luc counter 0%.
O=C(O)c1ccc(S(=O)(=O)c2ccc(Sc3ccc(C(=O)O)c(C(=O)O)c3)cc2)cc1 was read as SMN2 splice up 13%, NPC1 prom act -7%, Rab9 promoter act -8%, FLuc modulator 11µM*, ELG1 genotoxic 0% and Luc counter 3%.
`CCCn1c(CN2CCN(c3ccc(OC)cc3)CC2)nc2c1c(=O)[nH]c(=O)n2C` gave SMN2 splice up -9% and FLuc modulator 1%.
CC(C)CCNc1nc2c(S(=O)(=O)c3ccc(Br)cc3)nnn2c2ccsc12 was read as FLuc modulator -3%.
CNC(=S)Nc1cccc(C(=O)OC)c1 was read as NPC1 prom act 3.5µM*, Rab9 promoter act 2µM*, FLuc modulator -3% and ELG1 genotoxic 18%.
Cc1cccc(-c2nnc(NC(=O)c3cccs3)s2)c1 was read as SMN2 splice up inconclusive, NPC1 prom act 27%, Rab9 promoter act 20%, FLuc modulator 7.6µM*, ELG1 genotoxic 10% and Luc counter -3%.
Screening C/C=C\C=C\C(=O)N1CC2(CC(c3cccc(NC(=O)COc4ccc(Cl)cc4)c3)=NO2)C[C@H]1C(N)=O (some centres not stated) returned NPC1 prom act -2%, Rab9 promoter act -3%, FLuc modulator 9.5µM* and ELG1 genotoxic -4%.
For COC(=O)[C@@]1(Cc2ccc(OC)cc2)[C@H]2c3cc(C(=O)N(C)C)n(Cc4ccc(C)c(F)c4F)c3C[C@H]2CN1C(=O)c1ccccc1 the results were SMN2 splice up -42% and Luc counter -6%.
O=C(Nc1cccc(-c2ccc(N3CCCCC3)nn2)c1)c1ccco1 was read as NPC1 prom act 4µM*, Rab9 promoter act 2.8µM*, FLuc modulator 0.38µM* and ELG1 genotoxic 1.6µM*.
COc1ccc(CNC(=O)c2cc3ccccn3n2)c(OC)c1 was read as FLuc modulator -14%.
For COc1ccc(C(CNC(=O)c2oc3ccc(Cl)cc3c2C)N2CCCCC2)cc1 (configuration not stated) the results were SMN2 splice up 3%, NPC1 prom act -2%, Rab9 promoter act -3%, FLuc modulator 1% and ELG1 genotoxic 1%.
Cn1cc(C(=O)NCc2ccccc2)c(=O)c2cc(S(=O)(=O)N3CCCCCC3)ccc21 was read as FLuc modulator -8%.
`Cc1occc1C(=O)N/N=C/c1c[nH]c2ccccc12` gave SMN2 splice up 5%, NPC1 prom act inconclusive, Rab9 promoter act inconclusive, FLuc modulator 13µM*, ELG1 genotoxic inconclusive and Luc counter -6%.
O=C(Nc1nc2c(F)cccc2s1)C1CC1 was read as NPC1 prom act inconclusive, Rab9 promoter act inconclusive, FLuc modulator inconclusive and ELG1 genotoxic 10%.
For O=C(/C=C/c1ccccc1)Nc1cccnc1Oc1ccccc1F the results were NPC1 prom act inconclusive, Rab9 promoter act inconclusive, FLuc modulator 4.8µM* and ELG1 genotoxic 9%.
